Screens (PubChem BioAssay)
Rows were chosen to be rich in hits. Some 0.78% of all compounds tested hit in one or more screens of this group.
SARS 3CLpro inh-1: SARS-CoV 3CLpro protease inhibitors, primary screen, biochemical, quenched FRET; recombinant SARS-CoV 3CLpro, quenched FRET peptide cleavage; inhibition, % at 6 µM; hit rate 0.14% among 290,000; AID 1706, 2009; in the data active = inhibition above about 12%
BJeLR viability: MLPCN primary cell-based screen for lethality selective to Ras in HRASV12 cells. BJeLR (HRASV12) viability, CellTiter-Glo ATP luminescence, 48 h. hit rate 0.17% among 300,000. inhibition, % (concentration not given with the values); in the data active = inhibition above about 50%
SSB-PriA inh: inhibitors of Klebsiella pneumoniae PriA binding to SSB C-terminal tail, primary screen, biochemical, AlphaScreen; PriA–SSB C-terminal tail interaction (Klebsiella pneumoniae); AID 1272365, 2023; hit rate 0.6% among 430,000; AlphaScreen SSBct-PriA binding, biotinylated peptide; inhibition, % at 33 µM; in the data active = inhibition mostly above about 37%, no sharp cut-off; inactive = mostly below about 20%;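 also: plate controls were negative control peptide for no effect and reference peptide for full effect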
SARS 3CLpro inh-2: confirmation of SARS coronavirus 3C-like protease inhibitors, retest, confirmation, biochemical; inhibition, % at 6 µM; hit rate 36% among 380; shares compounds with SARS 3CLpro inh-1; QFRET protease activity assay, 3CLpro; AID 1879, 2009; in the data active = inhibition above about 13%
An asterisk follows results filed as active; · = not tested or not shown.

SMILES	SARS 3CLpro inh-1	BJeLR viability	SSB-PriA inh	SARS 3CLpro inh-2
COc1cc(N=C2C(=O)N3c4c(cccc42)C(C)=CC3(C)C)cc(OC)c1	5	1	7	·
O=C(NCc1ccccn1)Nc1cc(Cl)ccc1Cl	1	-1	1	·
CCc1c(C(=O)NC2CCCc3ccccc32)[nH]c(C)c1C(C)=O (stereo unspecified)	5	12	5	·
O=C(COC(=O)CCc1c[nH]c2ccccc12)NC(c1ccccc1)c1ccccc1	13*	-7	14	1
COC(=O)C1C(=N)Oc2cc(C)n(Cc3ccccn3)c(=O)c2[C@H]1c1cccc(OC)c1OC (stereo partly specified)	·	·	-4	·
Cc1cc(Cl)ccc1OC(C)C(=O)Nc1ccc(S(=O)(=O)Nc2cnc3ccccc3n2)cc1 (stereo unspecified)	12*	-4	12	8
N#Cc1cc(F)ccc1NC(=O)C1CC(=O)Nc2nc3ccccc3n21 (stereo unspecified)	·	·	7	·
CCn1nc(-c2ccccc2)nc2c(=O)n(C)c(=O)nc1-2	17*	0	-22	37*
CCC(C)(C)NC(=O)C(c1cccn1C)N(C(=O)Cn1nnc2ccccc21)c1ccc(NC(C)=O)cc1 (stereo unspecified)	46*	1	0	50*
O=C(NCC(Cc1cccc(F)c1)N1CCNC1=O)c1ccc(=O)[nH]c1 (stereo unspecified)	·	·	-6	·
Cc1ccc2nc(C3CN(C(=O)C4CCCC4)C3)[nH]c2c1	·	·	-9	·
Fc1ccc(-c2c[nH]c(=S)n2Cc2ccccc2)cc1	10	-2	8	·
S=c1[nH]nc(-c2ccccn2)n1/N=C/c1ccco1	-1	-5	·	·
CCCCCCC(=O)NN=Cc1c(O)n(C2CC2)c(=S)[nH]c1=O	·	·	-11	·
C/C(=N\NC(=O)C1COc2ccccc2O1)c1ccccn1 (stereo unspecified)	4	-3	·	·
Cc1cc(=O)oc2cc(NC(=O)Cc3ccccc3[N+](=O)[O-])ccc12	17*	-5	-11	13*
O=C(NCc1ccco1)C(c1cccs1)N(Cc1ccccc1)C(=O)Cn1nnc2ccccc21 (stereo unspecified)	20*	2	-7	29*
CCn1cc(C(=O)NC(=S)Nc2ccccc2[N+](=O)[O-])cn1	13*	3	5	-5
Oc1cc(NCc2ccc(F)cc2)cc2cccnc12	·	·	29	·
COc1cc(/C=N\NC(=O)Cn2nnc3ccccc32)cc(OC)c1OC	37*	3	·	57*
CC(C)OP(=O)(OC(C)C)C1(NS(=O)(=O)c2ccc(Cl)cc2)C=C(Cl)C(=O)C(Cl)=C1	17*	2	17	11
COc1cccc(-n2cnc3scc(-c4cccs4)c3c2=O)c1	4	2	-10	·
CCc1cc(=O)oc2cc(OC(=O)c3ccco3)ccc12	68*	1	-20	71*
O=C(Nc1nc(-c2cc3ccccc3o2)cs1)c1cccc(S(=O)(=O)N2CCOCC2)c1	·	·	41	·
S=c1[nH]nc(-c2ccccn2)n1N=Cc1cccc2ccccc12	·	·	38	·
SMILES	SARS 3CLpro inh-1	BJeLR viability	SSB-PriA inh	SARS 3CLpro inh-2
Cc1ccccc1NC1=C/C(=N\S(=O)(=O)c2ccc(C(=O)O)cc2)c2ccccc2C1=O	16*	15	·	10
Cc1ccc(S(=O)(=O)/C(=C/Cl)NC(=O)c2ccccc2)cc1	16*	-3	-2	23*
CN(C)[C@@H](CNS(=O)(=O)c1ccc(N2CCCCS2(=O)=O)cc1)c1ccco1	·	·	-6	·
N#Cc1nc(-c2ccc(F)cc2)oc1NCCCn1ccnc1	-3	2	·	·
O=S(=O)(NCc1ccnc(-c2cccs2)c1)c1cccnc1	·	·	-10	·
CN1CCN(S(=O)(=O)c2cccc(C(=O)Nc3nc(-c4ccccc4)cs3)c2)CC1	5	·	7	·
O=C(NN=C(c1ccccc1)c1ccccn1)c1ccccc1	·	·	-5	·
COc1cccc(N/C(N)=N/c2nc(CSc3ccccn3)cc(=O)[nH]2)c1	0	27	·	·
O=C(O)/C(=C\c1ccc(F)cc1)c1ccc(-c2ccccc2)cc1	13*	2	-8	12
CCc1ccc(N(C(=O)c2ccco2)C(C(=O)NC2CCCC2)c2cccnc2)cc1 (stereo unspecified)	16*	4	2	9
Cc1ccc(SC2=C(Sc3ccc(C)cc3)C(=O)c3ccccc3C2=O)cc1	6	10	0	5
O=C(CCc1ccccc1F)NCc1ccccc1-c1ccsc1	·	·	-5	·
O=S(=O)(Nc1ccccc1-c1nc2ccccc2s1)c1ccc(Cl)s1	·	·	-17	·
